Data reported in PubChem BioAssay (EPA / NIEHS).
The source made the active and inactive calls. Rule for the calls: active = hit-call score of the fitted dose curve at least 0.9, where 1 is the maximum; inactive = score below 0.9.

Experiment: ATG_DR4_LXR_CIS: Attagene CIS-FACTORIAL HepG2 Assay for human Liver X Receptor (LXR), DR4 submotif (AID 2282929)
Details: HepG2 Attagene DR4 cis-reporter, mRNA transcription; actives raise or lower the signal
Description: ATG_CIS is a cell-based, multiplexed-readout assay that uses HepG2, a human liver cell line, with measurements taken at 24 hours after chemical dosing in a 24-well plate.ATG_DR4_LXR_CIS is one of 52 assay component(s) measured or calculated from the ATG_CIS assay. It is designed to make measurements of mRNA induction, a form of inducible reporter, as detected with fluorescence intensity signals by Reverse transcription polymerase chain reaction (RT-PCR) and Capillary electrophoresis technology.Data from the assay component ATG_DR4_LXR_CIS was analyzed into 1 assay endpoint. This assay endpoint, ATG_DR4_LXR_CIS, was analyzed with bidirectional fitting relative to DMSO as the negative control and baseline of activity. Using a type of inducible reporter, measures of mRNA for gain or loss-of-signal activity can be used to understand the reporter gene at the transcription factor-level as they relate to the gene NR1H2 and NR1H3. Furthermore, this assay endpoint can be referred to as a primary readout, because this assay has produced multiple assay endpoints where this one serves a reporter gene function. To generalize the intended target to other relatable targets, this assay endpoint is annotated to the nuclear receptor intended target family, where the subfamily is non-steroidal.
Human liver HepG2 cells are transiently transfected with multiple reporter transcription units (MRTUs) in 6-well plates using FuGene 6 reagent (Roche; 3 ml FuGene/1 mg DNA). The MRTU constructs are regulated by a cis-regulating element (promoter). […] A major difference between the CIS and TRANS system is that in CIS activities of endogenous TFs are measured, whereas the TRANS assay evaluates changes in activities of exogenous, chimeric NR-Gal4 proteins. […] At the end of 24 hour incubation, total RNA was isolated using TriZol reagent (Invitrogen). The isolated RNA is then reverse-transcribed using oligo(dT) primer and Mo-MLV reverse transcriptase (Invitrogen) with DNAse I (Ambion) treatment for 30 min. The one-tenth of the produced cDNA was amplified by PCR using Taq DNA polymerase (Invitrogen) and two reporter sequence-specific primers. The PCR products were fluorescently labeled by primer extension with 6-arboxyfluorescein (6-FAM) 5'-labeled reporter sequence-specific primer (2 min at 95 C, 20 s at 68 C and 10 min at 72 C) and these products were digested with 5U of HpaI (New England Biolabs) for 2h at 37 C. The fragments were purified using Qiaquick PCR columns (Qiagen), analyzed on an ABI 3130xL genetic analyzer (Applied Biosystems) with peak positions identified by using a set of X-rhodamine (ROX)-labeled MapMarker1000 molecular weight standards (BioVentures). The raw capillary electrophoresis data was processed using Attagraph software (Attagene).

| Structure (SMILES) | outcome | AC50 |
| --- | --- | --- |
| O=C(O)CN(CCN(CC(=O)O)CC(=O)O)CCN(CC(=O)O)CC(=O)O | inactive |  |
| Clc1nc(C(Cl)(Cl)Cl)c(Cl)c(Cl)c1Cl |  | 18 µM (active) |
| CCCCCC(=O)OCCc1ccccc1 | inactive |  |
| CC(c1cc2ccccc2s1)N(O)C(N)=O (stereo not given) | inactive |  |
| Nc1cc([N+](=O)[O-])ccc1Cl | inactive |  |
| CCCCCCCCC=O | inactive |  |
| COc1ccc(Cl)cc1C | inactive |  |
| FC1(F)C(F)(F)C(F)(F)C2(F)C(F)(C1(F)F)C(F)(F)C(F)(F)C1(F)C(F)(F)C(F)(F)C(F)(F)C(F)(F)C12F (stereo not given) | inactive |  |
| CCCCCCC#CC(=O)OC | inactive |  |
| Cc1ccc(C(=O)c2cc(O)c(O)c([N+](=O)[O-])c2)cc1 | inactive |  |
| O=C(O)c1ccc([N+](=O)[O-])cc1 | inactive |  |
| C=O | inactive |  |
| CCC(C)CCCC(C)(C)O (stereo not given) | inactive |  |
| CC(=O)C(=O)O | inactive |  |
| CC(C)(N)CO | inactive |  |
| CCCCC(CC)COC(=O)/C=C\C(=O)OCC(CC)CCCC (stereo not given) |  | 54.7 µM (active) |
| CCCCCCCCCCCCOCCO |  | 51.7 µM (active) |
| COc1cccc(OC)c1 | inactive |  |
| NC(=O)NC1NC(=O)NC1=O (stereo not given) | inactive |  |
| NCCCCCCN | inactive |  |

| Structure (SMILES) | outcome | AC50 |
| --- | --- | --- |
| S=C(S)NCCNC(=S)S | inactive |  |
| CC(=O)/C=C/C1=C(C)CCCC1(C)C | inactive |  |
| CCN(CC)c1ccc2c(-c3ccccc3C(=O)O)c3ccc(=[N+](CC)CC)cc-3oc2c1 |  | 130 µM (active) |
| Nc1cc(Cl)c(O)c(Cl)c1 | inactive |  |
| Cc1ncc([N+](=O)[O-])n1C | inactive |  |
| CSc1nnc(C(C)(C)C)c(=O)[nH]1 | inactive |  |
| CC(C)(CO)[N+](=O)[O-] | inactive |  |
| CC(C=O)Cc1ccc(C(C)C)cc1 (stereo not given) | inactive |  |
| CC(C)OP(=O)(CP(=O)(OC(C)C)OC(C)C)OC(C)C | inactive |  |
| CC(CCO)CCCC(C)(C)O (stereo not given) | inactive |  |
| COc1cc2ncnc(Nc3cccc(Cl)c3)c2cc1OC | inactive |  |
| CN(CCOc1ccc(CC2SC(=O)NC2=O)cc1)c1ccccn1 (stereo not given) | inactive |  |
| OCCOc1cccc(OCCO)c1 | inactive |  |
| CCCCc1ccc(N)cc1 | inactive |  |
| CC(=O)C=CC1=C(C)CCCC1(C)C |  | 3.8 µM (active) |
| Cc1ccc(Nc2ccc(O)c3c2C(=O)c2ccccc2C3=O)cc1 | inactive |  |
| CCCC(C)C=O (stereo not given) | inactive |  |
| CCCC(=O)OCCC(C)CCC=C(C)C (stereo not given) | inactive |  |
| CCCc1c(OCCCOc2ccc(OCC(=O)O)cc2)ccc(C(C)=O)c1O | inactive |  |
| Cc1cccc(C)c1[N+](=O)[O-] | inactive |  |
